Screens (PubChem BioAssay)
TIM10 inh – growth inhibitors of isogenic TIM10 control yeast, primary screen, counter-screen for tim10-1 yeast inhibitor project, luminescence, uHTS; actives 1.4% (n = 330,000); inhibition, % at 10 µM; S. cerevisiae TIM10 strain growth, BacTiter-Glo luminescence, 24 h;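 active = inhibition of 40% or more at the single tested concentration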;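 note: wild-type TIM10 isogenic control strain grown at permissive 25 °C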
NALP1 inh – NALP1 inflammasome inhibitors in reconstituted yeast, colorimetric, S. cerevisiae, triplicate retest; S. cerevisiae NALP1/ASC/caspase-1 growth, X-gal OD620, 72 h; inhibition, % at 10 µM; actives 0.61% (n = 280,000); AID 2071, 2009; in the data active = inhibition mostly above about 24%, no sharp cut-off; inactive = mostly below about 32%
tim10-1 inh – growth inhibitors of tim10-1 mutant yeast, primary screen, luminescence, uHTS | S. cerevisiae tim10-1 ts strain growth, BacTiter-Glo, 24 h | inhibition, % at 20 µM | actives 2.2% (n = 330,000) | AID 463190, 2010;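 active = inhibition of at least 40%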;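 note: mutant grown at 25 °C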
NALP3 yeast inh – NALP3 inflammasome inhibitors in reconstituted yeast, primary screen, luminescence, uHTS | Yeast reconstituted NLRP3/ASC/caspase-1, beta-gal luminescence, 24 h | inhibition, % at 10 µM | actives 0.39% (n = 330,000) | AID 2825, 2010;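 active = inhibition of 50% or more; inactive = inhibition below 50%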
tim23-1 inh – growth inhibitors of tim23-1 mutant yeast, primary screen, luminescence, uHTS; inhibition, % at 20 µM; S. cerevisiae tim23-1 growth, BacTiter-Glo luminescence, 24 h; actives 1.3% (n = 330,000); AID 463212, 2010;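 active = growth inhibition of the mutant yeast at or above 50%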;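 note: temperature-sensitive mutant grown at 25 °C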
NALP3 confirm – NALP3 inhibitors retested in yeast, confirmation, luminescence, single concentration; shares compounds with NALP3 yeast inh; yeast expressing human NALP3; inhibition, % at 10 µM; actives 81% (n = 1,300); AID 435006, 2010; in the data active = inhibition above about 48%
Casp1-ASC yeast – CASP1-PYCARD signaling inhibition in yeast, confirmatory test, counterassay for NLRP3 inhibitor program, one-dose; inhibition, % at 10 µM; actives 66% (n = 1,000); yeast expressing Caspase-1-ASC, luminescence counter screen; AID 488784, 2010; shares compounds with NALP3 yeast inh
NALP3 yeast rt – NALP3 inhibitors in yeast, repeat test, confirmation, luminescence, single concentration, retest. yeast expressing human NALP3, luminescence read-out. inhibition, % at 10 µM. AID 488794, 2010. shares compounds with NALP3 yeast inh. actives 53% (n = 1,000)
Large screens that a line does not name were inactive (follow-up assays come after a bar, where shown). Hits are enriched below; roughly 4% of the tested compounds scored in any of these assays. Cut-off read from the data, not from the text of the source, unless noted: active = inhibition above about 50%; inactive = the rest.

O=C(Nc1ccc(Nc2ccccc2)cc1)c1cccc(F)c1	NALP3 yeast inh 57 | NALP3 confirm 72 | Casp1-ASC yeast 51 | NALP3 yeast rt 57
O=C(Nc1ccc(Cl)cc1)[C@@H]1[C@@H]2C(=O)N(c3ccc(Cl)cc3)C(=O)[C@@H]2[C@H]2C=CC=NN21	none
Cc1cc(C)c2c(N)c(-c3nc4ccccc4[nH]3)sc2n1	NALP3 yeast inh 50 | NALP3 confirm 62 | Casp1-ASC yeast inactive | NALP3 yeast rt inactive
CCNC(=O)COC(=O)c1csc2c1CCCC2	NALP3 yeast inh 56.4 | NALP3 confirm inactive
O=C1c2ccccc2C(=O)N1/N=C/c1ccc(O)c(O)c1	none
O=S(=O)(NC(=S)c1ccccc1)c1ccc(F)cc1	none
CN(CC12CC3CC(CC(C3)C1)C2)C(=O)c1ccco1	none
CCC(O)CNC(=O)NC(=C(Cl)Cl)c1ccc(C)c(F)c1 (centres undefined)	none
COc1cccc(N2CC(NC(=O)C(=O)c3c[nH]c4ccccc34)CC2=O)c1 (centres undefined)	none (no result: NALP1 inh)
CC(C)Oc1ccc2c(=O)c(-c3ccccc3)coc2c1	NALP3 yeast inh 58 | NALP3 confirm 66 | Casp1-ASC yeast inactive | NALP3 yeast rt inactive
O=C1CNC(=S)N1c1nc2ccccc2s1	NALP3 yeast inh 54 (no result: NALP1 inh) | NALP3 confirm 62 | Casp1-ASC yeast 54 | NALP3 yeast rt 59
COc1ccc(CNCC(O)COc2ccc(C(C)(C)c3ccccc3)cc2)cc1 (centres undefined)	NALP3 yeast inh 52.8 | NALP3 confirm 76.0
COC(=O)C1CCN(C(=O)[C@H](C)NC(=O)C2CC(=O)N(c3ccc(F)cc3)C2)CC1 (some centres undefined)	none
NC(=S)NCc1cccnc1	none
O=C1/C(=C\c2ccc3c(c2)OCO3)CCC/C1=C/c1ccc2c(c1)OCO2	none | NALP3 confirm 49 | Casp1-ASC yeast inactive | NALP3 yeast rt inactive
CCCCCCCCCCCCCCCCn1cc[n+](CC(C)=O)c1	NALP1 inh 78 (no result: TIM10 inh, tim10-1 inh, NALP3 yeast inh, tim23-1 inh)
NCCc1nnc(SCC(=O)c2ccc(Cl)cc2)o1	NALP3 yeast inh 56.3 | NALP3 confirm 71.2
CC1CCC2(CC1)NC(=O)N(NC(=O)c1ccc(OC(C)C)cc1)C2=O (centres undefined)	none (no result: NALP1 inh)
Nc1ccc(Oc2cc(N)cc(Oc3ccccc3)c2)cc1	NALP3 yeast inh 50 | NALP3 confirm 64 | Casp1-ASC yeast inactive | NALP3 yeast rt inactive
CNC(=O)/C(C#N)=C/c1ccc(OCCOc2ccccc2)cc1	NALP3 yeast inh 56 | NALP3 confirm 73 | Casp1-ASC yeast 58 | NALP3 yeast rt inactive
O=C1c2ccsc2SCCN1Cc1ccccc1	NALP3 yeast inh 58 | NALP3 confirm inactive | Casp1-ASC yeast inactive | NALP3 yeast rt inactive
Cc1ccc(Sc2cc(C)nc(-c3ccccn3)n2)cc1	NALP3 yeast inh 51 (no result: NALP1 inh) | NALP3 confirm inactive | Casp1-ASC yeast 65 | NALP3 yeast rt inactive
Cc1cc2ncn(S(=O)(=O)N3CCCCC3)c2cc1C	NALP3 yeast inh 68.6 | NALP3 confirm 60.5 | Casp1-ASC yeast 73.8 | NALP3 yeast rt 68.0
CC(C)c1ccc(NC(=O)COC(=O)[C@@H]2CCCN2C(=O)c2cccs2)cc1	none (no result: NALP1 inh)
O=C(NCc1nnnn1-c1ccc(F)c(F)c1)c1ccc2c(c1)OCO2	none (no result: NALP1 inh)
O=C(c1ccccc1)c1ccc(OCCOCCN2CCN(Cc3ccccc3)CC2)cc1	NALP1 inh 38
COc1cc(SC)ccc1C(=O)OCC(=O)N1CCCC1	none
O=C(NNC(=O)c1ccc(Oc2ccc(C3SCCS3)cc2)o1)c1ccc(Cl)cc1	NALP3 yeast inh 53 (no result: NALP1 inh) | NALP3 confirm inactive
O=C(NNS(=O)(=O)c1ccccc1[N+](=O)[O-])c1cccnc1	none (no result: NALP1 inh)
Cc1c(/C(Cc2ccccc2)=N/O)c2ccccc2n1C	NALP3 yeast inh 56 | NALP3 confirm 61 | Casp1-ASC yeast 51 | NALP3 yeast rt 53
CSc1ccccc1C(=O)Nc1ccccc1C(=O)NC(C)C	none
CC(C)(C)c1nn(-c2ccccc2)c2nc(Cl)c(C=O)cc12	none
CC(=O)N1N=C(c2ccc(C)c([N+](=O)[O-])c2)OC1(C)C	NALP3 yeast inh 53 | NALP3 confirm 49 | Casp1-ASC yeast 75 | NALP3 yeast rt 57
CCCOC(=O)c1ccc(NC(=O)/C=C/c2cccs2)cc1	NALP1 inh 61
Cc1cc(C)c(O)c(-c2cc(C(=O)Nc3cccnc3)[nH]n2)c1	none
COc1ccc(NCCC(O)c2ccc(Cl)cc2)cc1 (centres undefined)	NALP3 yeast inh 59 | NALP3 confirm 67 | Casp1-ASC yeast inactive | NALP3 yeast rt inactive
NCCc1nnc(SCC(=O)Nc2cccc(Cl)c2)o1	NALP3 yeast inh 52 | NALP3 confirm 75 | Casp1-ASC yeast 57 | NALP3 yeast rt 68
CCS(=O)(=O)c1ccc(O)c(NC(=O)NC2CCCCC2)c1	none (no result: NALP1 inh)
CC(C)(C)C(=O)Nc1ccc(N=Nc2ccccc2)cc1	NALP3 yeast inh 53 | NALP3 confirm 65 | Casp1-ASC yeast inactive | NALP3 yeast rt inactive
c1nc(C2CCCCC2)cc2cc3c(cc12)OCO3	NALP3 yeast inh 51.0 (no result: NALP1 inh) | NALP3 confirm 53.8
Fc1cccc(NC(=S)Nc2cccc3ccccc23)c1	none
CCn1c(-c2cc(-c3cc(C)ccc3C)nc3ccccc23)n[nH]c1=S	none
CSc1nnc(NC(=O)C2CCCCC2)s1	NALP3 yeast inh 55.0 (no result: NALP1 inh) | NALP3 confirm 74.6 | Casp1-ASC yeast 58.5 | NALP3 yeast rt inactive
COC(=O)c1c(NC(=O)Cc2ccccc2)sc2c1CC(C)(C)NC2(C)C	none
O=C(O)C=C(Br)Br	none
NCCc1nnc(SCc2c(Cl)cccc2Cl)o1	NALP1 inh 39.1, NALP3 yeast inh 83.5 | NALP3 confirm 82.2 | Casp1-ASC yeast 83.2 | NALP3 yeast rt 91.5
Cc1nn(Cc2ccc(Cl)cc2Cl)c(C)c1NC(=O)c1ccc(COc2cc(Cl)ccc2Cl)o1	none
CCCOc1ccc(C(=O)NNC(=O)c2cccc(S(=O)(=O)N3CCN(C(C)=O)CC3)c2)cc1OC	none (no result: NALP1 inh)
COc1ccc2cc(CN(Cc3ccco3)C(c3nnnn3C3CCCCC3)C(C)C)c(=O)[nH]c2c1 (centres undefined)	none
O=C(Nc1ccc2c(c1)N(S(=O)(=O)c1cccs1)CCC2)c1c(F)cccc1Cl	none (no result: NALP1 inh)
